The source made the active and inactive calls.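 Rule for the calls: active = compounds whose fitted half-maximal cell-killing potency is at most twice their top tested dose; inconclusive = flat curve with 30 to 70% signal loss, or poor fit; inactive = the rest.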

We go through 27 molecules from PubChem BioAssay AID652119 (Broad Institute, 2013).

A short description of the experiment: loss of viability in embryonic kidney cells – cell-based, HEK293T, ATP luminescence, dry powder, cytotoxicity control, dose response (AID 652119). Particulars: CellTiter-Glo ATP luminescence, 48 h; series mostly up to 26 µM.
For `C=CCOc1ccc(CN2CCC(CCOc3ccccc3)(C(=O)N(C)CC)CC2)cc1Cl`, the result was inactive.

On to `C=CCOc1ccc(CN2CCC(CCOc3ccccc3)(C(=O)N3CCCC3)CC2)cc1Cl`, for which the outcome was inactive.

With `CCOC(=O)C1(CCOc2ccccc2)CCN(Cc2cccc(Cl)c2)CC1`, the result was inactive.

Regarding `CCOC(=O)C1(CCOC)CCN(Cc2ccc(O)c(Cl)c2)CC1`, the molecule was called inactive.

As for `CCOC(=O)c1c(CN2CCN(CCO)CC2)n(-c2ccccc2)c2cc(Br)c(O)cc12`, the result was inactive.

Consider `CC(C)(C)OC(=O)C1(CCOc2ccccc2)CCN(Cc2ccc(O)c(Cl)c2)CC1`, for which the molecule was classed as inactive.

Consider `CC(C)OC(=O)C1(CCOc2ccccc2)CCN(Cc2ccc(O)c(Cl)c2)CC1`, for which the result was inactive.

As for `C/C1=C\C[C@H](OC(=O)c2ccc(O)cc2)/C(C)=C/[C@@H](O)C(C)(C)CCC1`, the result was inactive.

On to `CCOC(=O)C1(Cc2cccc(OC)c2)CCN(Cc2ccc(O)c(Cl)c2)CC1`, for which the molecule was called inactive.

As to `O=C(NC1CCCC1)C1(CCOc2ccccc2)CCN(Cc2ccc(O)c(Cl)c2)CC1`, the call was inactive.

For `CCOC(=O)C1(CCOc2ccccc2)CCN(Cc2ccc(O)cc2)CC1`, the call was inactive.

As to `CCOC(=O)C1(CCOc2ccccc2)CCN(Cc2ccc(OC)c(Cl)c2)CC1`, the result was inactive.

In the case of `O=C(Nc1ccccc1)C1(CCOc2ccccc2)CCN(Cc2ccc(O)c(Cl)c2)CC1`, the result was inactive.

For `CCOC(=O)C1(Cc2ccccc2)CCN(Cc2ccc(O)c(Cl)c2)CC1`, the call was inactive.

Take `CCOC(=O)C1(CCOc2ccccc2)CCN(Cc2ccc(O)c(Cl)c2)CC1`: the result was inactive.

With `CCNC(=O)C1(CCOc2ccccc2)CCN(Cc2ccc(O)c(Cl)c2)CC1`, the outcome was inactive.

As for `CCOC(=O)C1(CCOC)CCCN(Cc2ccc(Cl)cc2)C1` (configuration not stated), the result was inactive.

For the molecule `C=CCOc1ccc(CN2CCC(CCOc3ccccc3)(C(=O)NC3CCCC3)CC2)cc1Cl`, the molecule was called inactive.

As for `CCOC(=O)C1(CCOc2ccccc2)CCN(Cc2ccc(OC)cc2)CC1`, the molecule was classed as inactive.

Regarding `C/C1=C\[C@@H](O)C(C)(C)CCCC2(C)OC2C[C@@H]1OC(=O)c1ccc(O)cc1` (some centres not stated), the call was inactive.

Turning to `CCOC(=O)C1(CCOc2ccccc2)CCN(C(=O)c2ccc(O)c(Cl)c2)CC1`, the molecule was called inactive.

For `CCOC(=O)C1(CCOc2ccccc2)CCN(Cc2ccc3[nH]c(=O)oc3c2)CC1`, the result was inactive.

As to `C=CCOc1ccc(CN2CCC(CCOc3ccccc3)(C(=O)O)CC2)cc1Cl`, the outcome was inactive.

In the case of `CCOC(=O)C1CCN(C(=O)OC(C)(C)C)CC1`, the molecule was called inactive.

`CCOC(=O)C1(CCOc2ccccc2)CCN(C(=O)OC(C)(C)C)CC1`: the result was inactive.

Regarding `O=C(N1CCCC1)C1(CCOc2ccccc2)CCN(Cc2ccc(O)c(Cl)c2)CC1`, the molecule was classed as inactive.

Take `C=CCOc1ccc(CN2CCC(CCOc3ccccc3)(C(=O)OCC)CC2)cc1Cl`: the result was inactive.
